Measurements taken from PubChem BioAssay (Tox21).
Records with an inconclusive call do not appear. Where a call stands in place of a potency, no number is given. Unmarked numbers belong to inactive results. Active and inactive are the calls of the source. Unless noted, calls come from the whole dose curve; as a rule, active = well fitted curve in the direction sought with a large enough effect in the repeat runs; inconclusive = weak or mixed curves; inactive = no such curve, though single readings can be large; an effect the other way counts as inactive or inconclusive.

Columns and labels:
[1] = qHTS assay to identify aromatase inhibitors - cell viability counter screen (AID 743084);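 note: cells stimulated with testosterone during compound exposure; nearly all actives have a fitted effect of over 55% in size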
[2] = target: Aryl hydrocarbon receptor (Homo sapiens) (UniProt P35869); test: qHTS assay to identify small molecule that activate the aryl hydrocarbon receptor (AhR) signaling pathway (AID 743085); note: nearly all actives have a fitted effect of over 15% in size; note: potency is the fitted concentration of half-maximal effect;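 for activation: HG2L7.5c1 human HepG2 liver cells with stably integrated DRE-driven firefly reporter; series mostly up to about 70 µM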
Sequence of Aryl hydrocarbon receptor (Homo sapiens) (P35869 whole entry, looked up): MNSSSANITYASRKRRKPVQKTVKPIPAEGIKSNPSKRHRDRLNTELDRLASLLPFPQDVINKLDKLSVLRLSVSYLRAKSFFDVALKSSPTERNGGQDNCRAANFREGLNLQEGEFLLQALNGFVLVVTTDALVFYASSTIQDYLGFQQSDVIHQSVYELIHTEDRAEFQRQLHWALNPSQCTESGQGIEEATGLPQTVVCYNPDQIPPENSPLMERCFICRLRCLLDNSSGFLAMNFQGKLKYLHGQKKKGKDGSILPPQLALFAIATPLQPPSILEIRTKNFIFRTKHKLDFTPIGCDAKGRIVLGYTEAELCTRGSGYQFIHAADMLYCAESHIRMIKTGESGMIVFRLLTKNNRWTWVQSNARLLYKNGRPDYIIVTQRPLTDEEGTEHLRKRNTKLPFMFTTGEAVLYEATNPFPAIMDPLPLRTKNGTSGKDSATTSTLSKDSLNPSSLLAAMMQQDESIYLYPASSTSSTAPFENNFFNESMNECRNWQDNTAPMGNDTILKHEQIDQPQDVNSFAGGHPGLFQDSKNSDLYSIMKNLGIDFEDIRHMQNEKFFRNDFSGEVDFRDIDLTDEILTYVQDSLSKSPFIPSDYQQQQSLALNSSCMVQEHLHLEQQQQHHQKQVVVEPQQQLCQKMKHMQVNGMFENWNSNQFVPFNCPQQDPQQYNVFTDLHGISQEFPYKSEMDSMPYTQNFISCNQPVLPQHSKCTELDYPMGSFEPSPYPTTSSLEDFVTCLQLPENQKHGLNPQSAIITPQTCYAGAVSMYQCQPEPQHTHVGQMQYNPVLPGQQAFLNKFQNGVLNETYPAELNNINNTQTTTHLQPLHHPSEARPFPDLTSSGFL
In short: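 A multiplexed format paired cell viability (CellTiter-Fluor fluorescence) with AhR-dependent luciferase output (ONE-Glo luminescence) in the same wells of HepG2 DRE-luc cells after 24 h compound exposure at 37C.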

[3] = qHTS assay to identify small molecule that activate the aryl hydrocarbon receptor (AhR) signaling pathway - cell viability counter screen (AID 743086);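 note: HepG2 liver cells carrying the AhR DRE luciferase reporter; series mostly up to about 70 µM; nearly all actives have a fitted effect of over 45% in size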
In short: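 HepG2-AhR-luc (HG2L7.5c1) cells, 4000/well, treated 24 h at 37 C with compound; viability measured as CellTiter-Fluor fluorescence after 30 min in the same wells as the luciferase read.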

[4] = target: Peroxisome proliferator-activated receptor gamma (Homo sapiens) (UniProt P37231); test: qHTS assay to identify small molecule agonists of the peroxisome proliferator-activated receptor gamma (PPARg) signaling pathway (AID 743094; active = well fitted activation curve with a large enough effect in the signal ratio in the repeat runs, not every such curve was filed as active; the % refers to the signal ratio)
Sequence of Peroxisome proliferator-activated receptor gamma (Homo sapiens) (P37231 whole entry, looked up): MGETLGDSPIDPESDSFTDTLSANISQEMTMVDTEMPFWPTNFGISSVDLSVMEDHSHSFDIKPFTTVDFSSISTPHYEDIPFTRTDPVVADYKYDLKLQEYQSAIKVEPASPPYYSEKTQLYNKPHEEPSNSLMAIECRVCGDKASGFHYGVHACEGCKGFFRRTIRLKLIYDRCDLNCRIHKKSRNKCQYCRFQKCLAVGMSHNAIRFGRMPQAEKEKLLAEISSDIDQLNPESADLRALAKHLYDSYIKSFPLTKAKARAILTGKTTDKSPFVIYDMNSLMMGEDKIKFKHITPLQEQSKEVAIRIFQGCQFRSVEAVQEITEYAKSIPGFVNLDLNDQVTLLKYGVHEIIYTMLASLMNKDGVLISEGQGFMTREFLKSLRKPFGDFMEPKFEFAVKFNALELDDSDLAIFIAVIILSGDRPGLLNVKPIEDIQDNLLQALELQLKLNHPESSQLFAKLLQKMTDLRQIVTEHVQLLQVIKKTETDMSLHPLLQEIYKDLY
In short: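 GeneBLAzer PPARg UAS-bla HEK293H cells carrying a stably integrated beta-lactamase reporter were pre-incubated 5 h at 37C, then exposed to compounds in DMSO for 17 h at 37C; LiveBLAzer B/G FRET substrate was added for 1 h at room temperature and fluorescence read.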

[5] = qHTS assay to identify small molecule antagonists of the peroxisome proliferator-activated receptor gamma (PPARg) signaling pathway - cell viability counter screen (AID 743194); note: nearly all actives have a fitted effect of over 55% in size
In short: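 Cytotoxicity counter screen in PPARg-bla HEK293H cells, same wells as reporter assay. Compounds plus 50 nM rosiglitazone (final) for 17 h at 37 C, then viability read by CellTiter-Glo luminescence.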

[6] = qHTS assay for small molecule agonists of the antioxidant response element (ARE) signaling pathway (AID 743202; active = well fitted activation curve with a large enough effect in the signal ratio in the repeat runs, not every such curve was filed as active; the % refers to the signal ratio; note: potency is the fitted concentration of half-maximal effect)
In short: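 ARE-bla HepG2 cells (beta-lactamase reporter under the antioxidant response element), plated 5 hours, then exposed to compounds 16 hours at 37 C. LiveBLAzer B/G FRET substrate added for 2 hours at room temperature; fluorescence intensity read.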

[7] = qHTS assay for small molecule agonists of the antioxidant response element (ARE) signaling pathway - cell viability counter screen (AID 743203; calls by dose curve; note: nearly all actives have a fitted effect of over 55% in size)
In short: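 CellSensor ARE-bla HepG2 cells, 2,000 per well, rested 5 hrs at 37C/5% CO2, then exposed to compound in DMSO for 16 hrs; viability read as CellTiter-Glo luminescence after 30 min at room temperature, in the reporter wells.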

[8] = qHTS assay for small molecule activators of the heat shock response signaling pathway (AID 743210; active = well fitted activation curve with a large enough effect in the signal ratio in the repeat runs, with a control signal flat, not every such curve was filed as active; the % refers to the signal ratio; note: series mostly up to about 63 µM)
In short: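 HSE-bla HeLa cells (beta-lactamase reporter under heat shock response elements), plated overnight, then exposed to compounds 5 h at 37 C; LiveBLAzer B/G FRET substrate added, 2.5 h at room temperature, fluorescence intensity read.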

[9] = qHTS assay for small molecule activators of the heat shock response signaling pathway - cell viability counter screen (AID 743209); note: nearly all actives have a fitted effect of over 50% in size
In short: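 CellSensor HSE-bla HeLa cells, plated overnight at 37 C/5% CO2, were exposed to compounds in DMSO for 5 h at 37 C. Viability was then read in the same wells by CellTiter-Glo luminescence after 30 min at room temperature.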

[10] = target: Peroxisome proliferator-activated receptor gamma (Homo sapiens) (UniProt P37231); test: qHTS assay to identify small molecule antagonists of the peroxisome proliferator-activated receptor gamma (PPARg) signaling pathway (AID 743191; calls by dose curve; note: series mostly up to about 63 µM; nearly all actives have a fitted effect of over 30% in size)
In short: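 GeneBLAzer PPARg UAS-bla HEK293H cells, 5 h post-plating, exposed to compounds 17 h at 37C. LiveBLAzer B/G FRET substrate added for 1 h at room temperature; beta-lactamase reporter read by fluorescence intensity.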

| SMILES | Potency [1] | Potency [2] | Potency [3] | outcome [4] | Potency [5] | Potency [6] | outcome [7] | outcome [8] | outcome [9] | outcome [10] |
| --- | --- | --- | --- | --- | --- | --- | --- | --- | --- | --- |
| CCCC(C)CO (centres undefined) | inactive | inactive | inactive | inactive | inactive | inactive | inactive | inactive |  |  |
| CC(C)c1cccc(O)c1 | inactive | inactive | inactive | inactive | inactive |  | inactive | inactive | inactive |  |
| NS(=O)(=O)c1cc2c(cc1C(F)(F)F)NC(Cc1ccccc1)NS2(=O)=O (centres undefined) | inactive | inactive | inactive | inactive | inactive | inactive | inactive | inactive | inactive |  |
| CCOC(=O)Nc1ccc2c(c1)N(C(=O)CCN1CCOCC1)c1ccccc1S2 | inactive | inactive | inactive | inactive | inactive | 11.9 µM (active) | inactive | inactive | inactive |  |
| CCCCCC[C@@H](CCC)C(=O)O | inactive | inactive | inactive | inactive | inactive | inactive | inactive | inactive | inactive |  |
| COc1cc(CCC(C)=O)ccc1O | inactive | inactive | inactive | inactive | inactive |  | inactive |  |  |  |
| O=C(O)c1ccccc1-c1ccc(C(F)(F)F)cc1 | inactive | inactive | inactive |  | inactive | inactive | inactive | inactive | inactive |  |
| CO | inactive | inactive | inactive |  | inactive | inactive | inactive | inactive | inactive |  |
| CCCCCCC(CCCCCCCCCCC(=O)OCC(COC(C)=O)OC(C)=O)OC(C)=O (centres undefined) | inactive | inactive | inactive |  | inactive |  | inactive | inactive | inactive |  |
| Cn1cnc2c(=O)[nH]c(N)nc21 | inactive | inactive | inactive | inactive | inactive | inactive | inactive | inactive | inactive |  |
| Nc1nc(F)nc2c1ncn2[C@@H]1O[C@H](CO)[C@@H](O)[C@@H]1O | inactive | inactive | inactive | inactive | inactive |  | inactive | inactive | inactive |  |
| CC(C)=CCC/C(C)=C/C(=O)O | inactive | inactive | inactive |  | inactive | inactive | inactive | inactive |  |  |
| Cc1nc(-c2ccc(OCC(C)C)c(C#N)c2)sc1C(=O)O | inactive | 0.0298 µM (active) | inactive | inactive | inactive |  | inactive | inactive | inactive |  |
| CO[Si](CCCNCCC[Si](OC)(OC)OC)(OC)OC | inactive | inactive | inactive | inactive | inactive | inactive | inactive | inactive | inactive |  |
| COc1ccc(NC(C)=O)cc1 | inactive | inactive | inactive | inactive | inactive | inactive | inactive | inactive |  |  |
| C[C@H]1O[C@@H](n2cc(F)c(=O)[nH]c2=O)[C@H](O)[C@@H]1O | inactive | inactive | inactive | inactive | inactive |  | inactive |  | inactive |  |
| NS(=O)(=O)c1cc(C2(O)NC(=O)c3ccccc32)ccc1Cl (centres undefined) | inactive | inactive | inactive | inactive | inactive | inactive | inactive | inactive |  |  |
| CCCCCN(CCCCC)C(=O)C(CCC(=O)O)NC(=O)c1ccc(Cl)c(Cl)c1 (centres undefined) | inactive | inactive | inactive | inactive | inactive |  | inactive |  | inactive |  |
| CNc1ncnc2nc[nH]c12 | inactive | inactive | inactive | inactive | inactive |  | inactive | inactive | inactive |  |

| SMILES | Potency [1] | Potency [2] | Potency [3] | outcome [4] | Potency [5] | Potency [6] | outcome [7] | outcome [8] | outcome [9] | outcome [10] |
| --- | --- | --- | --- | --- | --- | --- | --- | --- | --- | --- |
| COC[C@H](c1ccc(C(F)(F)F)cc1)N1CCN(C2(C)CCN(C(=O)c3c(C)ncnc3C)CC2)C[C@H]1C | inactive | inactive | inactive | inactive | inactive |  | inactive | inactive | inactive |  |
| CCCCCCCCCCC1CO1 (centres undefined) | inactive | inactive | inactive |  | inactive |  | inactive | inactive | inactive | inactive |
| C(=C(c1ccccc1)c1ccccc1)c1ccccc1 | inactive | inactive | inactive | inactive | inactive |  | inactive | inactive |  |  |
| CCCOCC(C)OCC(C)O (centres undefined) | inactive | inactive | inactive |  | inactive |  | inactive | inactive | inactive |  |
| Nc1cc(C(Cl)=C(Cl)Cl)c(S(N)(=O)=O)cc1S(N)(=O)=O | inactive | inactive | inactive | inactive | inactive | inactive | inactive | inactive | inactive |  |
| CCC(C)OC(=O)N1CCCCC1CCO (centres undefined) | inactive | inactive | inactive | inactive | inactive | inactive | inactive | inactive | inactive |  |
| CCO[Si](C)(OCC)OCC | inactive | inactive | inactive |  | inactive | inactive | inactive | inactive | inactive |  |
| CCCCCCC(=O)OCC | inactive | inactive | inactive | inactive | inactive |  | inactive |  | inactive |  |
| C1CCCCCCCCCCC1 | inactive | inactive | inactive |  | inactive | inactive | inactive | inactive | inactive |  |
| CC1(C)SC(C)(C)SC(C)(C)S1 | inactive | inactive | inactive | inactive | inactive | inactive | inactive | inactive |  |  |
| COc1cc(C(=O)N2CCOCC2)cc(OC)c1OC | inactive | inactive | inactive | inactive | inactive | inactive | inactive | inactive | inactive |  |
| CC(=O)OC(C)(C)C | inactive |  |  | inactive | inactive | inactive | inactive | inactive | inactive | inactive |
| NC(=O)Nc1nc2ccccc2[nH]1 | inactive |  | inactive | inactive | inactive |  | inactive |  | inactive | inactive |
| Cc1c(C)n(CCN(C)C)c2ccc(C(=O)OCCN(C)C)cc12 | inactive |  |  | inactive | inactive |  | inactive |  | inactive | inactive |
| Cc1ccc(Nc2ccc(O)c3c2C(=O)c2ccccc2C3=O)cc1 | inactive |  | inactive | inactive | inactive |  | inactive | inactive | inactive | inactive |
| COC(=O)[C@H]1[C@H]2C[C@@H]3c4[nH]c5cc(OC)ccc5c4CCN3C[C@H]2C[C@@H](OC(=O)COc2ccc(OC)cc2)[C@@H]1OC | inactive |  | inactive |  | inactive | inactive | inactive |  |  |  |
| C1C2OC2C2C1C1CC2C2OC12 (centres undefined) | inactive |  | inactive | inactive | inactive | inactive | inactive | inactive | inactive |  |
| C=C(C)C(=O)OCCCCCCCCCCCCCCCCCC | inactive |  |  | inactive | inactive | inactive | inactive | inactive | inactive | inactive |
